Bioassay records (PubChem)
Hits are enriched below; roughly 3.4% of the tested compounds scored in any of these assays.
p53ts 39C kill: qHTS Screen for Compounds that Selectively Target Cancer Cells with p53 Mutations: Cytotoxicity of p53ts Cells at the Nonpermissive Temperature; H1299-p53A138V viability at 39C, ATP luminescence, 24 h; Potency, µM (highest dose often 46.1 µM), actives largely listed as cytotoxic; 130,000 tested, 1.5% active; note: nearly all actives have a fitted effect of over 55% in size
Tau filament bind: qHTS Assay for Tau Filament Binding; 71,000 tested, 2% active; recombinant tau filaments, thioflavin S fluorescence, 15 h; filaments grown with octadecylsulfate alongside compound; Potency, µM (top dose mostly 57.1 µM);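 note: actives lower thioflavin S fluorescence by blocking filaments or displacing dye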
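Quantitative HTS: thioflavine S signal from ODS-induced tau filaments, excited at 450 nm, emission 510 nm. Conditions: 1 uM tau, 30 uM ODS, 15 h at 37 C, pH 7.4.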
p53ts 32C tox: qHTS Screen for Compounds that Selectively Target Cancer Cells with p53 Mutations: Cytotoxicity of p53ts Cells at the Permissive Temperature; H1299-p53A138V at 32C, ATP luminescence viability, 24 h; Potency, µM (series often up to 46.1 µM), actives largely listed as cytotoxic; 130,000 tested, 0.93% active; note: nearly all actives have a fitted effect of over 55% in size
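H1299-p53 A138V cells (temperature-sensitive p53) exposed 24 h to up to 46 uM compound at 32C, where p53 is wild-type in conformation. Viability read as ATP luminescence and normalised to DMSO and 100 uM tamoxifen. AC50 fitted with the Hill equation.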
Imprint erasure: qHTS Assay for Compounds that Induce Erasure of Genomic Imprints; mouse ES Peg3-LacZ reporter, beta-gal luminescence, 40 h; AID 1948, 2009; Potency, µM (highest dose often 60.7 µM), usual class: activators; 110,000 tested, 0.02% active
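Gelatin-coated wells received 300 freshly trypsinized female ES cells with a Peg3LacZ-Neo reporter on the maternal allele, then incubated 40 hours at 37C. BetaGlo was added for 5 minutes at room temperature before a single luminescence read.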
Luciferase inh: qHTS Assay for Inhibitors of Firefly Luciferase | Luciferin 4-monooxygenase (Photinus pyralis), P08659 | purified firefly luciferase, luminescence, 8 min | Potency, µM (doses to about 57.1 µM), usual class: inhibitors | 72,000 tested, 2.2% active | AID 411, 2009; note: nearly all actives have a fitted effect of over 40% in size
Target sequence (P08659 whole entry, looked up): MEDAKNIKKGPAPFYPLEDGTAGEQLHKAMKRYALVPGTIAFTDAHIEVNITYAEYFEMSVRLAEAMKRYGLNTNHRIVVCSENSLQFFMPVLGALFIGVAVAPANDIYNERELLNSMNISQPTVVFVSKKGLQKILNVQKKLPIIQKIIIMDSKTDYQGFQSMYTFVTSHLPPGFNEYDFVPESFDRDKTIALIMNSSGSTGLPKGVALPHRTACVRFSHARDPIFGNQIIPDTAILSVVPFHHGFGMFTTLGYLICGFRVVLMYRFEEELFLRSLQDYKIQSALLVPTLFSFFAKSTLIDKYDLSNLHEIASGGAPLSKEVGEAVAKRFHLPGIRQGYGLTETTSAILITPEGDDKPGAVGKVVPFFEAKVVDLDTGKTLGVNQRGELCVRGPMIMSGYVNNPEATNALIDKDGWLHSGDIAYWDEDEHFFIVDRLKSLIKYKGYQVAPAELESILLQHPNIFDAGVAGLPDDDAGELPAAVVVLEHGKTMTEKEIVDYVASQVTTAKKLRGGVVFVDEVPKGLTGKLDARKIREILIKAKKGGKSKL
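qHTS concentration-response profiling: light output of P. pyralis luciferase with luciferin and 10 uM ATP, imidazole buffer pH 7.2. Read by luminescence after 8-min room-temperature incubation.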
A number is an active result; [ ] = dose if it differs, or a comment. Calls come from the whole dose curve; as a rule, active = well fitted curve in the direction sought with a large enough effect; inconclusive = small, poorly fitted or top-dose-only effect, or another doubt; inactive = no such curve, though single readings can be large; an effect the other way counts as inactive or inconclusive.

Cc1cc(C)cc(NC(=O)CSc2nnc(CNC(=O)c3c(F)cccc3Cl)o2)c1 was read as p53ts 39C kill inactive, p53ts 32C tox inactive and Imprint erasure inactive[10.9 µM].
O=C(Nc1cccc(Cl)c1)N1CC2CCCN2c2ccccc21 (configuration not stated) was read as p53ts 39C kill 10µM, p53ts 32C tox inactive and Imprint erasure inactive[10.9 µM].
Screening CCOC(=O)CN(Cc1ccccc1)C(C(=O)NC1CCCCC1)c1ccccc1 (configuration not stated) returned p53ts 39C kill 2.5µM, p53ts 32C tox inactive and Imprint erasure inactive[10.9 µM].
`O=C(OCc1nc2ccccc2s1)C1CCN(S(=O)(=O)c2cccs2)CC1` gave p53ts 39C kill inactive, Tau filament bind inactive, p53ts 32C tox inactive, Imprint erasure inactive and Luciferase inh 31.6µM.
For Cc1c(N=Cc2nc3ccccc3[nH]2)c(=O)n(-c2ccccc2)n1C the results were p53ts 39C kill inactive, Tau filament bind inactive, p53ts 32C tox inactive, Imprint erasure inactive and Luciferase inh 15.8µM.
COc1ccc(N=[N+]([O-])c2ccc(OC)cc2)cc1 was read as p53ts 39C kill 15.8µM, Tau filament bind inactive, p53ts 32C tox inactive[1.84 µM] and Imprint erasure inactive.
For CCCCN(CCCC)c1ncnc2c1cnn2-c1cccc(C)c1 the results were p53ts 39C kill inactive, p53ts 32C tox inactive and Imprint erasure inactive[10.9 µM].
Screening O=C(Nc1ccc(F)c(F)c1)c1ccc(=O)n(Cc2ccc(F)cc2)c1 returned p53ts 39C kill inactive, p53ts 32C tox inactive and Imprint erasure inactive[10.9 µM].
For Cc1ccccc1C(=O)Nc1cccc(N)c1 the results were p53ts 39C kill inactive, Tau filament bind inactive, p53ts 32C tox inactive, Imprint erasure inactive and Luciferase inh inactive.
For CCOc1cc2c(cc1OCC)C(CC(=O)O)N(C(=O)Nc1ccccc1C(F)(F)F)CC2 (configuration not stated) the results were p53ts 39C kill inactive, p53ts 32C tox inactive and Imprint erasure inactive[10.9 µM].
COc1ccc2nc3cc(Cl)ccc3c(Nc3ccc(O)c(CN4CCN(C)CC4)c3)c2c1 was read as p53ts 39C kill inactive[9.22 µM], Tau filament bind 0.25µM, p53ts 32C tox inactive[9.22 µM], Imprint erasure inactive[10.9 µM] and Luciferase inh inactive[11.4 µM].
For CC(=O)OC[C@@H]1O[C@H](C/C=N\O[C@@H]2O[C@H](COC(C)=O)[C@@H](OC(C)=O)[C@H](OC(C)=O)[C@H]2OC(C)=O)C=C[C@@H]1OC(C)=O the results were p53ts 39C kill inactive[9.22 µM], p53ts 32C tox inactive[9.22 µM] and Luciferase inh inactive[11.4 µM].
O=S(=O)(O)c1ccc(N=Nc2ccc3c(S(=O)(=O)O)cccc3c2O)c2ccccc12 was read as p53ts 39C kill inactive[9.22 µM], Tau filament bind inactive[11.4 µM], p53ts 32C tox inactive[9.22 µM], Imprint erasure inactive[10.9 µM] and Luciferase inh inactive[11.4 µM].
Screening CCOc1ccc(-c2[nH]ncc2Oc2cccc(OC)c2)c(O)c1 returned p53ts 39C kill 15.8µM, Tau filament bind inconclusive, p53ts 32C tox inactive, Imprint erasure inactive and Luciferase inh inactive.
`CN(C)c1cc(O)c(C(=S)Nc2ccccc2)c(N(C)C)c1` gave p53ts 39C kill inactive, Tau filament bind inactive, p53ts 32C tox inactive, Imprint erasure inactive and Luciferase inh inactive.
`Cc1cc(NC(=O)c2cnn3c(C(F)F)cc(-c4ccccc4)nc23)no1` gave p53ts 39C kill inactive, Tau filament bind inconclusive, p53ts 32C tox inactive, Imprint erasure inactive and Luciferase inh inactive.
Screening Cc1ccc2scc(N3CCCCC3)c(=O)c2c1 returned p53ts 39C kill 16µM, p53ts 32C tox 13µM and Imprint erasure inactive[10.9 µM].
`O=C(CSc1nnnn1C1CCCC1)c1ccc2c(c1)OCCO2` gave p53ts 39C kill inactive, Tau filament bind inactive, p53ts 32C tox inconclusive, Imprint erasure inactive and Luciferase inh 7.94µM.
`COc1cc(NC(=O)C2=C(C)Nc3nnnn3C2c2ccc(SC)cc2)c(OC)cc1Cl` (configuration not stated) gave p53ts 39C kill inactive, p53ts 32C tox inactive and Imprint erasure inactive[10.9 µM].
CSc1ccc(/C=C/c2nc3ccccc3n2S(=O)(=O)c2cccc(Cl)c2)cc1 was read as p53ts 39C kill 3.98µM, p53ts 32C tox 3.16µM and Imprint erasure inactive[10.9 µM].
Screening CCOC(=O)c1ccc(NC2(c3ccccc3)C(=O)c3ccccc3C2=O)cc1 returned p53ts 39C kill inconclusive, p53ts 32C tox inactive and Imprint erasure inactive[10.9 µM].
`O=C(O)c1cc(-c2ccc3cc4c(cc3c2)OCO4)nc2ccccc12` gave p53ts 39C kill 1.26µM, Tau filament bind inactive[11.4 µM], p53ts 32C tox 1.58µM, Imprint erasure inactive[10.9 µM] and Luciferase inh 2.51µM.
`CC(C)CC(=O)Nc1c(C(=O)N2CCN(c3ccccc3)CC2)oc2ccccc12` gave p53ts 39C kill inactive, p53ts 32C tox inactive and Imprint erasure inactive[10.9 µM].
Screening Cc1nn(C)c2c1c(-c1ccccc1)cc(=O)n2CC(=O)Nc1ccccc1C(F)(F)F returned p53ts 39C kill inactive, p53ts 32C tox inactive and Imprint erasure inactive[10.9 µM].
For Cc1cc(NC(=O)CCc2nc3cccnc3n2-c2ccccc2)ccc1Br the results were p53ts 39C kill inactive, p53ts 32C tox inactive and Imprint erasure inactive[10.9 µM].
`COC(=O)CCC(=O)Nc1ccc(NC(=O)CCC(=O)OC)cc1` gave p53ts 39C kill inactive and p53ts 32C tox inactive.
CC1=C(C(=O)Nc2ccc(C)cc2C)C(c2ccccc2F)n2nc(SCC(=O)c3ccc(C)cc3)nc2N1 (configuration not stated) was read as p53ts 39C kill inactive, p53ts 32C tox inactive and Imprint erasure inactive[10.9 µM].
For CN(C)C=C1C(=O)c2ccccc2C1=O the results were Luciferase inh inactive.
For CCCCOc1ccccc1C1CC(=O)Nc2cc(C)c(C)cc21 (configuration not stated) the results were p53ts 39C kill 10µM, p53ts 32C tox inactive and Imprint erasure inactive[10.9 µM].
For Cc1ccc(C)c(N2CCN(CCCNC(=O)c3cnn(-c4ccc(F)cc4)c3C3CCN(C(=O)OC(C)(C)C)CC3)CC2)c1 the results were p53ts 39C kill 25µM, p53ts 32C tox inconclusive and Imprint erasure inactive[10.9 µM].
Screening CCc1ccccc1N1C(=O)N(CC(=O)c2ccc(Cl)cc2)c2ccccc2S1(=O)=O returned p53ts 39C kill inactive, p53ts 32C tox inactive and Imprint erasure inactive[10.9 µM].
`Cc1ccccc1C(=O)Nc1cccc(NC(=O)c2ccc(C(C)(C)C)cc2)c1` gave p53ts 39C kill 13µM, p53ts 32C tox 10µM and Imprint erasure inactive[10.9 µM].
CC(=O)c1ccc(NC(=O)Cn2c(=O)n(Cc3ccco3)c(=O)c3sc4ccccc4c32)cc1 was read as p53ts 39C kill inactive, p53ts 32C tox inactive and Imprint erasure inactive[10.9 µM].
